In PubChem BioAssay AID425 (Sanford-Burnham Center for Chemical Genomics, 2006):
Where “and” joins values, the source holds several entries; their conditions need not be identical. Equal values may be shown once. About 190 (0.17%) of roughly 110,000 compounds were called active. No stated cut-off is given here; in the data, active means inhibition above about 50%; inactive means the rest. For the sample, actives were picked, then their nearest neighbours and some compounds at random. Measured potencies and affinities stand elsewhere. The source holds several records for some structures; these can differ, active in one and inactive in another.

These molecules were tested against Dual specificity protein phosphatase 6 (Rattus norvegicus) (UniProt Q64346) (assay: inhibition of rat DUSP6 enzyme activity – biochemical, in vitro, primary screen (AID 425;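 further: plate controls were vehicle for no effect and reference inhibitor for full effect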)). Conditions: recombinant MKP-3 phosphatase activity, fluorescence; at 20 µM; stronger effect = higher value.
Chain of Dual specificity protein phosphatase 6 (Rattus norvegicus) (Q64346 whole entry, looked up): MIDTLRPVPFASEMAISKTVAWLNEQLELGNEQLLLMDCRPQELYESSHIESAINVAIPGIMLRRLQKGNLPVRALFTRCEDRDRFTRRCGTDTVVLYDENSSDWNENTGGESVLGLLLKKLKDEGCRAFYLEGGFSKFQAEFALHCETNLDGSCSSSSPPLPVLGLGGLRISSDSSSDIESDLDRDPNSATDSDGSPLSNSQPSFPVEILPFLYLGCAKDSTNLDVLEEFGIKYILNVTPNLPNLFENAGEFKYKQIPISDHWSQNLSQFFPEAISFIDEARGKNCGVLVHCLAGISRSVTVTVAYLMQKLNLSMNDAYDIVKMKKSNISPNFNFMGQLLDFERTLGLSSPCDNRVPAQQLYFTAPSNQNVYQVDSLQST
In the case of C=CCN1C(=O)/C(=C\c2cc3c(cc2Br)OCO3)SC1=S, the inhibition is reported as 0.3% (inactive).
O=C1NC(=S)N/C1=C/c1cc2c(cc1Cl)OCO2 was tested, and the inhibition was 0.8% (inactive).
In the case of O=C(Nc1ccc(Nc2ccccc2)cc1)c1cccc(F)c1, the inhibition is reported as -0.3% (inactive).
With O=C(c1ccc(N2CCN(C(=O)c3ccccc3F)CC2)cc1)c1cccc(F)c1 the inhibition was 4.1% (inactive).
Cc1cc2nc3s/c(=C/c4ccc(-c5ccc(Cl)cc5)o4)c(=O)n3c2cc1C was tested, and the inhibition was 0.8% (inactive).
COc1ccc(/C=C/C(=O)NC(=S)Nc2ccc(S(=O)(=O)N=C(N)N)cc2)cc1 was tested, and the inhibition was -1.1% (inactive).
In the case of Oc1c(Br)cc(Br)cc1C=Nc1ccc(Cl)c2cccnc12, the inhibition is reported as 98.2% (active).
In the case of C=CCc1cccc2cc(C(=O)NCc3ccccc3)c(=O)oc12, the inhibition is reported as 6.2% (inactive).
With Cc1ccc(-c2nc(-c3cc4cc([N+](=O)[O-])c(O)cc4oc3=O)cs2)cc1 the inhibition was -1.3% (inactive).
In the case of Cc1ccc(OCCOc2ccc(C=O)cc2)cc1C, the inhibition is reported as 1.6% (inactive).
For O=C1C=CC(=NS(=O)(=O)c2ccc(Cl)c([N+](=O)[O-])c2)C=C1, the inhibition was 10.8% (inactive).
With Cc1ccc(NC(=O)C(=O)NCC(C)C)cc1 the inhibition was -6.8% (inactive).
In the case of CCCC(C)NS(=O)(=O)c1ccc(C)cc1 (stereo unspecified), the inhibition is reported as -0.1% (inactive).
Cc1cccc(C=Nc2ccc(O)cc2)c1 was tested, and the inhibition was 118% (active).
In the case of COc1ccc(C2C(C(C)=O)=C(O)C(=O)N2c2nc3ccccc3s2)c(OC)c1 (stereo unspecified), the inhibition is reported as -1.5% (inactive).
COc1ccc(Cl)cc1C(=O)Nc1ccc(N(C)C)cc1 was tested, and the inhibition was 0.6% (inactive).
In the case of O=[N+]([O-])c1cccc(S(=O)(=O)Nc2ccccc2-c2ccccc2)c1, the inhibition is reported as -0.7% (inactive).
In the case of CSCCNS(=O)(=O)c1ccc(NC(C)=O)cc1, the inhibition is reported as 1.1% (inactive).
In the case of COC(=O)c1ccc(Nc2ncnc3c2cnn3-c2cccc(C)c2)cc1, the inhibition is reported as -5% (inactive).
CCc1ccccc1OCCN(CC)CC was tested, and the inhibition was 1.4% (inactive).
Cc1ccc(C)n1-c1ccc(O)c(C(=O)O)c1 was tested, and the inhibition was 100% (active).
In the case of Cc1ccc(C)n1-c1cc(C(=O)O)cc(C(=O)O)c1, the inhibition is reported as 32.5% (inactive).
In the case of Cc1ccc(C)n1Cc1ccc(C(=O)O)cc1, the inhibition is reported as 85.4% (active) and -2.3% (inactive).
In the case of COc1ccc(Cc2nnc(SCC(=O)N3CCN(c4ccccc4)CC3)o2)cc1, the inhibition is reported as -9.3% (inactive).
For Nc1ccc(S(=O)(=O)O)c2cccc(S(=O)(=O)O)c12, the inhibition was -2.3% (inactive).
For CCOC(=O)c1sc2nc(SCC(=O)NCc3ccco3)n(Cc3ccccc3)c(=O)c2c1C, the inhibition was -3.7% (inactive).
With O=C(CCCCC(=O)NCc1cccs1)NCc1cccs1 the inhibition was -5.6% (inactive).
In the case of COc1cc(/C=C2\NC(=S)NC2=O)c([N+](=O)[O-])cc1OC, the inhibition is reported as 13.3% (inactive).
In the case of COC(=O)c1ccccc1NC(=O)c1ccccc1C, the inhibition is reported as 0.2% (inactive).
In the case of Cc1ccc(OCC(=O)N(Cc2ccc(N(C)C)cc2)C2CCS(=O)(=O)C2)cc1 (stereo unspecified), the inhibition is reported as -8.2% (inactive).
COc1cc(/C=N/NC(=O)c2cccc([N+](=O)[O-])c2)cc(I)c1O was tested, and the inhibition was -0.4% (inactive).
With CCOC(=O)C1=C(C)N=c2s/c(=C\c3ccc(OCC)cc3)c(=O)n2C1c1ccccc1 (stereo unspecified) the inhibition was 2.8% (inactive).
In the case of O=C1N=c2ccccc2=C1c1sc(=Nc2ccccc2)n(-c2ccccc2)c1O, the inhibition is reported as -2% (inactive).
With CSc1nsc(SC)c1NC(=O)OCc1ccccc1 the inhibition was -3.9% (inactive) and 1.7% (inactive).
CNc1ccc2[nH]nc3c2c1C(=O)c1ccccc1-3 was tested, and the inhibition was -22.4% (inactive).
With COc1cc(/C=C2\NC(=S)NC2=O)ccc1OC(=O)C12CC3CC(CC(C3)C1)C2 the inhibition was -2.6% (inactive).
For COc1cccc2c(Cl)c(CC=C(Cl)Cl)c(C)nc12, the inhibition was 74.2% (active).
In the case of O=C1C=C/C(=N\S(=O)(=O)c2cccc([N+](=O)[O-])c2)c2ccccc21, the inhibition is reported as 78.3% (active).
For Cc1cc(Cl)ccc1OCCCC(=O)NC1CCN(C)CC1, the inhibition was -4.9% (inactive).
In the case of O=C1NC(=O)/C(=C\c2ccc(-c3ccc(C(=O)O)cc3)o2)S1, the inhibition is reported as 2.5% (inactive).
In the case of CC1(C)CC(NC(=O)CCc2ccccc2)CC(C)(C)N1, the inhibition is reported as 3.8% (inactive) and -2.1% (inactive).
With O=C1NC(=O)N(c2ccc(Cl)cc2)C(=O)/C1=C/c1ccc(I)o1 the inhibition was 23.6% (inactive).
COc1ccc(N(Cc2cc3ccc(C)cc3[nH]c2=O)C(C)=O)cc1 was tested, and the inhibition was -3.9% (inactive).
With O=C1C(Nc2ccc(Cl)cc2)=C(N2CCCCC2)C(=O)c2ccccc21 the inhibition was 55.2% (active).
With FC(F)(F)c1ccc2nnc(-c3cccc(Cl)c3Cl)n2c1 the inhibition was 5.1% (inactive).
With CC(C)(C)NC(=O)C(=O)N/N=C/c1ccc(Cl)cc1 the inhibition was -3.9% (inactive).
In the case of Cc1ccc(/C=C2\NC(=O)c3ccccc3C2=O)cc1, the inhibition is reported as 21% (inactive).
With O=C1C(=O)c2ccccc2C(O)=C1c1ccc([N+](=O)[O-])cc1 the inhibition was -1.5% (inactive).
For COc1ccc(/C=C/C(=O)Nc2ccc(C)c([N+](=O)[O-])c2)cc1OC, the inhibition was -0.5% (inactive).
O=C(c1ccccc1)c1cc(Cl)ccc1N=Cc1ccc([N+](=O)[O-])s1 was tested, and the inhibition was 0.8% (inactive).
In the case of COc1cc(NC(=O)c2cc3nc(-c4ccccc4)cc(C)n3n2)c(OC)cc1Cl, the inhibition is reported as 10.6% (inactive).
O=C(Nc1ccccc1Cl)c1cccc(F)c1 was tested, and the inhibition was 0.5% (inactive).
With Cc1ccc(C)n1-c1ccc(C(=O)O)c(O)c1 the inhibition was 101% (active).
Cc1ccccc1-n1c(O)c(C=C2C=CC=N2)c(=O)[nH]c1=S was tested, and the inhibition was 45.4% (inactive).
CCOC(=O)CNC(=S)Nc1ccc(F)cc1 was tested, and the inhibition was 1.8% (inactive).
CS(=O)(=O)N(CC(=O)NCc1ccccn1)c1ccc2c(c1)OCCO2 was tested, and the inhibition was -1.1% (inactive).
